Laboratory results from PubChem BioAssay.
For part of these data: Potency and affinity values are given separately. Active and inactive are the calls of the source.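 How the source made its calls, unless noted: active means fitted half-maximal concentration within 10 nM to 100 µM, steepness 0.5 to 2, significant signal drop, low assay interference; inactive means the rest.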

Tests used:
[1] = target: Cell division control protein 42 homolog (Homo sapiens) (UniProt P60953); test: inhibition of fluorescent GTP binding to constitutively active Cdc42 – biochemical, multiplex bead flow cytometry, Bodipy-FL-GTP, dose response (AID 1333;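 active means fitted half-maximal concentration within the tested dose range, moderate curve steepness, a statistically real signal drop, and little compound fluorescence or tag-binding interference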)
Chain of Cell division control protein 42 homolog (Homo sapiens) (P60953 whole entry, looked up): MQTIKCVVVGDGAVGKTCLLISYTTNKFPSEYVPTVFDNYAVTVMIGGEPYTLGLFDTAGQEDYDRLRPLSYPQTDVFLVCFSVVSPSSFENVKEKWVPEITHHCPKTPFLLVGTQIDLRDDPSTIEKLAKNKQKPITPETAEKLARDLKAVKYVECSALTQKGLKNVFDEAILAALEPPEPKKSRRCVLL

[2] = target: Cell division control protein 42 homolog (Homo sapiens) (UniProt P60953); test: inhibition of fluorescent GTP binding to wildtype Cdc42 – biochemical, multiplex bead flow cytometry, Bodipy-FL-GTP, dose response (AID 1334;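 active means fitted half-maximal concentration within the tested range, moderate curve steepness, significant signal drop, and little compound fluorescence or bead-linkage interference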); settings: bead-based flow cytometry, Bodipy-FL-GTP binding to GST-Cdc42; at 100 µM (top of the series) unless noted
[3] = target: GTPase HRas (Homo sapiens) (UniProt P01112); test: Ras wt fluorescent GTP loading blockade – biochemical, wildtype, multiplex bead flow cytometry, dose response (AID 1335); settings: bead-based flow cytometry, Bodipy-GTP binding to GST-Ras; at 100 µM (top of the series) unless noted
Chain of GTPase HRas (Homo sapiens) (P01112 whole entry, looked up): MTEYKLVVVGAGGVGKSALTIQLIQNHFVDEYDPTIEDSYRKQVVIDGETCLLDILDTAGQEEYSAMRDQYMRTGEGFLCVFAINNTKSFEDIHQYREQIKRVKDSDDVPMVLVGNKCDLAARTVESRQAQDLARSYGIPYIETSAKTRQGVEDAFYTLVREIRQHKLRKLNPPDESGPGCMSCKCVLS

[4] = system: Ras-related protein Rab-7a (dog), GTP binding; test: blockers of fluorescent GTP binding to Rab7 – biochemical, wildtype, multiplex bead flow cytometry, dose response (AID 1336; call rule not given here)
[5] = target: Ras-related C3 botulinum toxin substrate 1 (Homo sapiens) (UniProt P63000); test: inhibition of wildtype Rac1 nucleotide loading – biochemical, multiplex bead flow cytometry, dose response (AID 1340;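 active means dose curve with midpoint inside tested range, moderate steepness, plateau gap beyond fit error, low compound glow and bead-link interference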); settings: GST-Rac1 beads, Bodipy-FL-GTP binding; at 100 µM (top of the series) unless noted
[6] = target: GTPase HRas (Homo sapiens) (UniProt P01112); test: blockade of GTP loading onto mutant Ras – biochemical, activated mutant, multiplex bead flow cytometry, dose response (AID 1341;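 active means dose-response curve with midpoint inside the tested range, moderate steepness, significant amplitude and little compound fluorescence or bead-attachment interference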;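 further: GST-tagged constitutively activated Ras mutant immobilized on beads and multiplexed with other GTPases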)

| SMILES | outcome [1] | fluorescence, percent of control (lower = inhibition) [2] [%] | GTP binding, percent of control [3] [%] | outcome [4] | GTP binding signal, raw median fluorescence (lower = inhibition) (MCF (arbitrary fluorescence units)) [5] | outcome [6] |
| --- | --- | --- | --- | --- | --- | --- |
| O=C(O)c1ccc(CSCc2ccccc2Cl)o1 | inactive | 57.8 | 79.8 | inactive | 30.2 | inactive |
| Cc1cc(C(=O)NC(=S)Nc2cccc(C(=O)O)c2C)ccc1[N+](=O)[O-] | inactive | 37.3 | 85.8 | inactive | 272 | inactive |
| Cc1ccc(-c2c(C(=O)O)c(C(=O)O)c3n2CCC3)cc1 | inactive | 32.3 | 78.1 | inactive | 239 | inactive |
| CCc1ccccc1NC(=O)N1C2CCCC1CC(NC(C)=O)C2 (stereo not given) | inactive | 102 | 152 | inactive | 191 | inactive |
| O=c1c2ccccc2nc2ccc(NCc3cccs3)nn12 | inactive | 33.1 | 76.2 | inactive | 195 | inactive |
| Cc1nn(-c2ccc(F)cc2)c(Cl)c1/C=C(\CCC(=O)O)c1nc2ccccc2s1 | inactive | 64.7 | 53.6 | inactive | 164 | inactive |
| COc1ccc(CC(=O)Nc2ccc(S(=O)(=O)NC(C)C)cc2)cc1 | inactive | 51.9 | 66.7 | inactive | 0 | inactive |
| N#C/C(=C\c1ccc(-c2ccc(C(=O)O)cc2)o1)c1nc2ccccc2[nH]1 | inactive | 168 | 221 | inactive | 144 | inactive |
| Cc1nnc2ccc(-c3ccc(NC(=O)c4ccco4)cc3)nn12 | inactive | 69.8 | 109 | inactive | 215 | inactive |
| CC(C)c1nc2oc3c(=O)[nH]cnc3c2c2c1CCC2 | inactive | 80 | 108 | inactive | 138 | inactive |
| Cc1n[nH]c(=S)c2nn(-c3ccccc3F)c(C)c12 | inactive | 48.5 | 62.5 | inactive | 179 | inactive |
| O=C(Cn1nc2ccccc2n1)N/N=C/c1cc([N+](=O)[O-])ccc1O | inactive | 23.8 | 54.9 | inactive | 109 | inactive |
| O=C(O)c1cccc(-n2cccc2/C=C2/NC(=O)N(c3ccc(Cl)cc3)C2=O)c1 | inactive | 22.7 | 64.3 | inactive | 213 | inactive |
| COc1ccc(S(=O)(=O)N2CCCCC2)cc1NC(=O)c1ccc([N+](=O)[O-])o1 | inactive | 32.3 | 73.3 | inactive | 172 | inactive |
| OCCC1CN(Cc2ccccc2O)CCN1CCc1ccccc1 (stereo not given) | inactive | 34.2 | 82.7 | inactive | 255 | inactive |
| O=C(COc1ccccc1C(=O)N/N=C\c1ccc(O)c(O)c1)N/N=C/c1ccc(O)c(O)c1 | inactive | 38 | 157 | inactive | 193 | inactive |
| COc1ccc(CNCc2sc(C(=O)O)cc2C)cc1OC | inactive | 59.2 | 78.1 | inactive | 32.2 | inactive |
| Oc1ccc(NC(=S)N=Nc2c(O)[nH]c3ccccc23)cc1 | inactive | 16.7 | 62.5 | inactive | 62.8 | inactive |
| CCOc1ccc(-n2c(SCC(=O)NC(C)CC)nc3n[nH]c(C)c3c2=N)cc1 (stereo not given) | inactive | 38.4 | 48.1 | inactive | 0 | inactive |
| Cc1c(CCC(=O)O)c(=O)oc2cc3occ(-c4ccc(F)cc4)c3cc12 | inactive | 29.1 | 72.6 | inactive | 160 | inactive |

| SMILES | outcome [1] | fluorescence, percent of control (lower = inhibition) [2] [%] | GTP binding, percent of control [3] [%] | outcome [4] | GTP binding signal, raw median fluorescence (lower = inhibition) (MCF (arbitrary fluorescence units)) [5] | outcome [6] |
| --- | --- | --- | --- | --- | --- | --- |
| CC1CCCN(c2ccc3nc4ccccc4c(=O)n3n2)C1 (stereo not given) | inactive | 33.3 | 74.6 | inactive | 179 | inactive |
| CCCCCCn1nc(C(=O)OCC(=O)c2c(N)n(C)c(=O)n(C)c2=O)c2ccccc2c1=O | inactive | 36 | 80.1 | inactive | 203 | inactive |
| COc1cc(C(=O)OCC(=O)Nc2ccc3c(c2)OC(F)(F)O3)ccc1OCc1c(C)noc1C | inactive | 52.4 | 53.9 | inactive | 186 | inactive |
| c1ccc(-c2onc3c2CCCC3)cc1 | inactive | 97.3 | 144 | inactive | 192 | inactive |
| C=CCOc1cccc(/C=N/NC(=O)CN(c2cc(Cl)ccc2OC)S(=O)(=O)c2ccc(C)c([N+](=O)[O-])c2)c1 | inactive | 50.3 | 56 | inactive | 0 | inactive |
| COc1cccc2c(SCC(=O)N/N=C/c3ccc(O)cc3O)cc(C)nc12 | inactive | 29.6 | 62.9 | inactive | 110 | inactive |
| COCCn1c(N)c(C(=O)Nc2sc3c(c2C(=O)OC)CCCC3)c2nc3ccccc3nc21 | inactive | 52 | 108 | inactive | 120 | inactive |
| CCOc1ccc(NC(=S)N=Nc2c(O)[nH]c3ccccc23)cc1 | inactive | 35.5 | 74.3 | inactive | 170 | inactive |
| COc1ccc(/C=N/NC(=O)Nc2cccc3nsnc23)cc1OC | inactive | 45.1 | 46.7 | inactive | 132 | inactive |
| COc1ccc(S(=O)(=O)N2CCOCC2)cc1C(=O)Nc1nc2ccccc2s1 | inactive | 46.1 | 55.9 | inactive | 153 | inactive |
| O=C(COC(=O)/C=C/c1cccc([N+](=O)[O-])c1)NCc1ccc2c(c1)OCO2 | inactive | 34.8 | 82.9 | inactive | 254 | inactive |
| Cc1cc(=O)[nH]c2c(N=Nc3ccc(O)cc3)c(N)nn12 | inactive | 31.3 | 69.7 | inactive | 161 | inactive |
| COc1cc(Cl)c(C)cc1NCc1sc(C(=O)O)cc1C | inactive | 58.6 | 82 | inactive | 29.9 | inactive |
| CCN(CC)c1ccc(/C=N/OCC(=O)Nc2cccc(C)c2)cc1 | inactive | 65.3 | 74.6 | inactive | 0 | inactive |
| Cc1ccc(Sc2c(C)nn(C(=O)C3CC3)c2C)cc1 | inactive | 28.8 | 78.5 | inactive | 236 | inactive |
| Cc1ccc(C(=O)O)c(OCCc2c(C)cccc2C)n1 | inactive | 64.4 | 224 | inactive | 57 | inactive |
| COc1cc(/C=N/NC(=O)CCN2CCN(c3ccccc3)CC2)cc(OC)c1OC | inactive | 34.6 | 77.3 | inactive | 236 | inactive |
| N=C1/C(=C\c2ccc(SCc3ccco3)o2)C(=O)N=C2SC=NN12 | inactive | 64.2 | 108 | inactive | 112 | inactive |
| CN(C)/C=C(\C#N)C(N)=C(C#N)C#N | inactive | 38.1 | 82.8 | inactive | 259 | inactive |
| CC(=O)Nc1ccc(/C=N/NC(=O)CCN2CCN(c3ccccc3)CC2)cc1 | inactive | 33.8 | 74.7 | inactive | 140 | inactive |

| SMILES | outcome [1] | fluorescence, percent of control (lower = inhibition) [2] [%] | GTP binding, percent of control [3] [%] | outcome [4] | GTP binding signal, raw median fluorescence (lower = inhibition) (MCF (arbitrary fluorescence units)) [5] | outcome [6] |
| --- | --- | --- | --- | --- | --- | --- |
| Cc1ccc(N2C(=O)c3ccccc3C2Nc2cccnc2)nc1 (stereo not given) | inactive | 37 | 84.5 | inactive | 272 | inactive |
| O=C(NCCc1c[nH]c2ccccc12)c1cccc(S(=O)(=O)Nc2ccccc2Cl)c1 | inactive | 32.1 | 71.4 | inactive | 175 | inactive |
| CC(Sc1nnc(NC2CCCCC2)s1)C(=O)Nc1ccc2c(c1)C(=O)c1ccccc1C2=O (stereo not given) | inactive | 49.1 | 61.4 | inactive | 161 | inactive |
| O=C(Nc1cccc(Cl)c1)N1CCN(c2ncccn2)CC1 | inactive | 47.5 | 60.6 | inactive | 201 | inactive |
| CN(/N=C/c1ccco1)C1=NS(=O)(=O)c2ccccc21 | inactive | 32 | 74.9 | inactive | 206 | inactive |
| Cc1ccc(C(C)C)c(OCc2ccccc2C(=O)O)c1 | inactive | 73.5 | 87 | inactive | 48.6 | inactive |
| Cc1ccc(CN2CC34C=CC(C)(O3)C(C(=O)O)C4C2=O)cc1 (stereo not given) | inactive | 60.3 | 87.8 | inactive | 33.4 | inactive |
| N#C/C(=C(/O)COc1ccc(Br)cc1)c1nnc2n1CCCCC2 | inactive | 29.2 | 79.2 | inactive | 262 | inactive |
| Nc1ccc(-c2cn3cccnc3n2)cc1 | inactive | 40.9 | 88.5 | inactive | 287 | inactive |
| O=C(O)c1ccc(N2C(=O)/C(=C/c3ccc(-c4ccc([N+](=O)[O-])cc4)o3)C=C2c2ccccc2)cc1 | inactive | 33.9 | 77.4 | inactive | 179 | inactive |
| Cc1cc(C)n2nc(C(=O)Nc3cccc(S(=O)(=O)N4CCCC4)c3)nc2n1 | inactive | 33.5 | 78.7 | inactive | 227 | inactive |
| OC(CN1CCN(Cc2ccc3c(c2)OCO3)CC1)c1c[nH]c2ccccc12 (stereo not given) | inactive | 36.1 | 78.7 | inactive | 281 | inactive |
| CC(=O)NC1CC2CCCC(C1)N2C(=O)Nc1ccccc1 (stereo not given) | inactive | 88.1 | 152 | inactive | 217 | inactive |
| Oc1ccc(C2=Nn3c(nnc3-c3ccco3)SC2)cc1O | inactive | 25.1 | 35.2 | inactive | 0 | inactive |
| C=C(C)COc1ccc(-c2n[nH]c(C)c2-c2ccc(Br)cc2)c(O)c1 | inactive | 32.9 | 78.5 | inactive | 265 | inactive |
| COc1ccc2nc(/C(C#N)=C\c3ccc(C(=O)O)cc3)[nH]c2c1 | inactive | 31.4 | 72.6 | inactive | 189 | inactive |
| CC(C)(C)c1ccc(OCCSc2nc3ccccc3n2CC(=O)O)cc1 | inactive | 52.3 | 87.1 | inactive | 35.4 | inactive |
| O=C(O)COc1ccccc1/C=N/Nc1ccc(S(=O)(=O)Nc2ccc(Cl)cc2)cc1[N+](=O)[O-] | inactive | 28.1 | 79.9 | inactive | 174 | inactive |
| O=c1[nH]c(=O)c2nnc(N/N=C\c3ccc(O)cc3)nc2[nH]1 | inactive | 32.2 | 69.1 | inactive | 147 | inactive |
| Cc1ccc(C(C)C)c(OCCn2cc(C(=O)O)c3ccccc32)c1 | inactive | 66.7 | 86.3 | inactive | 44.5 | inactive |
